Screening results (PubChem BioAssay)
G9a inh: inhibitors of human histone lysine methyltransferase G9a. G9a H3K9 monomethylation, AlphaScreen, 2 h. Potency, µM (doses to about 102 µM), inactives show top-dose activity, negative = inhibition, actives largely listed as inhibitors. Q96KQ7. 8.8% of 350,000 active; note: % is set by controls: 0 for no effect and ±100 for the full control effect; nearly all actives have a fitted effect of over 75% in size
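Using a bead-based AlphaScreen, monomethylated H3K9 product from 2 h room-temperature reactions (G9a 20 nM, peptide 500 nM, SAM 20 uM) was detected with 0.5 ug/mL rabbit anti-H3K9me1 antibody.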
Sfp inh: blocks B. subtilis Sfp PPTase activity | Q9F4F7 | Biochemical Sfp PPTase activity, qHTS | Potency, µM, for the others: largest response in the series, negative = inhibition, most hits filed as inhibitors | 3.5% of 310,000 active | AID 1490;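 note: the enzyme is Sfp with the accession as filed and its product quenches rhodamine fluorescence; 0% = enzyme reaction without inhibitor and -100% = no enzyme wells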
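Fluorescence-quenching assay with 15 nM Sfp, 5 uM rhodamine-CoA and 12.5 uM BHQ-2-labelled ybbR peptide in pH 7.6 Hepes/MgCl2 buffer. Enzyme was pre-incubated with compound for 15 min at room temperature. Rate was taken from the 30-min fluorescence change (525/598 nm).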
L3MBTL1 inh: L3MBTL1 (human) inhibition. Q9Y468. Potency, µM (highest dose often 57.1 µM), inactives show at the highest dose activity, negative = inhibition, usual class: inhibitors. AID 485360. AlphaScreen L3MBTL1–H3K9me1 peptide binding. 0.66% of 230,000 active; note: % is set by controls: 0 for no effect and ±100 for the full control effect; nearly all actives have a fitted effect of over 60% in size
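First, the protein-peptide complex forms for 30 min at room temperature (L3MBTL1 50 nM, biotinylated H3K9me1 peptide 75 nM). Next, compounds are pin-transferred and incubated 30 min. Finally, AlphaScreen beads are added and read after 30 min.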
BAZ2B block: inhibitors of human BAZ2B bromodomain. 4.4% of 360,000 active. Potency, µM (top dose mostly 114 µM), inactives show top-dose activity change, negative = inhibition, most hits filed as inhibitors. AlphaScreen BAZ2B-H3K14Ac peptide displacement; note: % is set by controls: 0 for no effect and ±100 for the full control effect; nearly all actives have a fitted effect of over 60% in size
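Compounds, titrated to a top concentration of 110 uM, were incubated 30 min at room temperature with preformed BAZ2B/acetyl-K14 H3 peptide complex (50 nM each). Proximity signal was measured by AlphaScreen after 20 min with beads.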
JMJD2A Tudor inh: blocks the human JMJD2A Tudor domain. O75164. AID 504339. AlphaScreen JMJD2A-Tudor / H3K4me3 peptide binding. Potency, µM (highest dose often 114 µM), for the others: top-dose activity change, negative = inhibition, hits mostly inhibitors. 4.4% of 390,000 active; note: % is set by controls: 0 for no effect and ±100 for the full control effect; nearly all actives have a fitted effect of over 50% in size
HP1b chromo inh: blocks HP1-beta chromodomain binding to methylated histone tails | Potency, µM (highest dose often 114 µM), for the others: top-dose activity change, negative = inhibition, actives largely listed as inhibitors | AlphaScreen HP1-beta / biotin-H3K9me3 peptide binding | 0.56% of 390,000 active; note: nearly all actives have a fitted effect of over 70% in size
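AlphaScreen: HP1-beta (50 nM) preformed 30 min with biotin-H3(1-18)K9me3 peptide (50 nM) in PBS pH 7.4, 0.01% Tween-20. Compound added for 30 min at RT, then streptavidin donor/nickel chelate acceptor beads (10 ug/mL) for 30 min.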
* marks the source's active call; other numbers are inactive results; ? = inconclusive; . = not tested or not shown; [ ] = remark or other dose. In the library only some 12% were active in any assay of this set; here they are far more common. Calls come from the whole dose curve; as a rule, active = well fitted curve in the direction sought with a large enough effect; inconclusive = small, poorly fitted or top-dose-only effect, or another doubt; inactive = no such curve, though single readings can be large; an effect the other way counts as inactive or inconclusive. Potency is the fitted concentration of half-maximal effect.

SMILES | G9a inh | Sfp inh | L3MBTL1 inh | BAZ2B block | JMJD2A Tudor inh | HP1b chromo inh
CS(=O)(=O)N1CCN(S(=O)(=O)c2ccccc2[N+](=O)[O-])CC1 | 0.2% | 11.2% | -2.0% | -14.4% | -6.0%[11.4 µM] | -4.5%
O=C(COC(=O)c1ccc(NS(=O)(=O)c2cccs2)cc1)NCC1CCCO1 (configuration not stated) | 1.6% | 0.0% | -0.1% | 0.9% | -9.6% | 32.2%
CCCCN1C(=O)C(NC(C)=O)c2cc(Br)ccc21 (configuration not stated) | 2.51µM* | -0.7% | . | -8.2% | -2.4%[57.1 µM] | 36.7%
COc1cccc(N2C(=O)CC(N3CCN(c4ccc([N+](=O)[O-])cc4)CC3)C2=O)c1 (configuration not stated) | ? | 20.2% | -3.1% | -11.0% | -23.9% | 10.1%
CCOc1ccc(OCC)c(S(=O)(=O)NCc2ccccn2)c1 | -24.9%[59 µM] | -22.0% | 2.0% | -6.1% | 89.1µM* | 9.0%
C=CCN(CC=C)C(=S)Nc1ccc2nsnc2c1 | 17.8µM* | 12.6µM* | 8.91µM* | -11.4% | 3.6% | 33.7%
COc1ccc(OCC(=O)N/N=C/c2cccn2-c2cccc(C(=O)O)c2)cc1 | 35.5µM* | . | ? | 79.4µM* | 44.7µM* | ?
COc1ccc(-n2nc(C(=O)N3CCN(c4cccc(C(F)(F)F)c4)CC3)c3c4ccccc4n(C)c3c2=O)cc1Cl | 18.9%[59 µM] | . | . | . | -12.7% | 49.5%
COc1cc(/C=C/c2nc(C#N)c(N3CCCCCC3)o2)cc(OC)c1OC | ? | . | . | ? | -11.3% | 6.1%
CN1CCN(c2nc(-c3cccs3)cs2)CC1 | 35.5µM* | 56.2µM* | . | ? | ? | -15.0%
O=C(O)c1cc(-c2ccc(C(F)(F)F)cc2)nc2n[nH]c(-c3ccccc3)c12 | -14.6%[59 µM] | . | . | -26.1% | -14.8% | 37.9%
CC(=O)OC[C@H]1O[C@@H](O/N=C/C[C@@H]2C=C[C@H](OC(C)=O)[C@@H](COC(C)=O)O2)[C@H](OC(C)=O)[C@@H](OC(C)=O)[C@@H]1OC(C)=O | 79.4µM* | 0.0% | -2.2% | -12.0% | . | .
O=C1CC(c2ccccc2)CC2=C1C1(CCCCC1)N=C(Nc1nc3ccccc3o1)N2 (configuration not stated) | . | . | . | . | -22.4% | .
Cc1ccc(-c2cc(NC(=O)C(C)Oc3ccc(C)c(C)c3)on2)cc1 (configuration not stated) | 40.2%[59 µM] | . | . | 45.3% | -5.6% | 101.5%
COc1ccc(CCN2C(=O)CC(NC34CC5CC(CC(C5)C3)C4)C2=O)cc1OC (configuration not stated) | ? | -13.0% | 0.1% | -16.7% | -19.6% | 43.2%
O=C(COC(=O)CCc1c[nH]c2ccccc12)NCc1ccccc1 | -1.8%[59 µM] | 11.4% | -12.7% | ? | -31.1% | -3.7%
O=C(NCc1cc(Br)cc(Br)c1OC(=O)c1ccccc1[N+](=O)[O-])c1ccccc1 | 39.8µM* | 16.6% | -12.2% | -24.1% | -31.1% | -3.2%
C/C=C/c1ccc(OC(C)[C@@H](O)c2ccc(O)c(OC)c2)c(OC)c1 (some centres not stated) | . | -9.5% | . | . | . | .
CC1=C(C#N)C(c2ccoc2)C(C(=O)OCc2ccccc2)=C(N)S1 (configuration not stated) | ? | -28.2% | -1.3% | 4.3% | ? | 20.7%
S=C(c1nc2ccccc2[nH]1)N1CCOCC1 | 1.58µM* | 25.1µM* | 6.7% | 9.6% | -53.5% | ?
Nc1ccc(S(=O)(=O)NNC(=O)C(=O)NNc2ccccc2)cc1 | 1.78µM* | -0.4% | 3.1% | -39.0% | -4.1% | 22.8%
COc1ccc(-c2nc(SCC(=O)NC3CCCC3)c(-c3ccc(OC)cc3)[nH]2)cc1 | 50.1µM* | 9.9% | -5.9% | ? | ? | -15.6%
COc1ccc(CNc2ccnc(-c3ccc(C(=O)N(C)C)cc3)n2)c(OC)c1 | -4.8%[0.501 µM] | 8.9% | . | . | . | .
COc1nc(N)nc(NC(=O)c2cccs2)c1N=O | . | . | . | . | 28.2µM* | 13.6%
O=c1cc(CN2CCc3ccccc3C2)nc2sccn12 | 79.4µM* | -6.8% | -17.2% | 6.6% | -5.6% | 41.9%
